In PubChem BioAssay (NCI):
The panel holds about 79,000 compounds, 15% with a hit somewhere; the sample as a whole holds those more often. The source made the active and inactive calls. No stated cut-off is given here; in the data, active means growth inhibition above about 70%; inactive means the rest.

What was measured:
[1] = NCI Yeast Anticancer Drug Screen. Data for the rad50 strain (AID 155);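 further: 0% = growth of vehicle-only cultures of the same strain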; conditions: S. cerevisiae rad50 strain growth inhibition; at 50.0 µM; active compounds read high
How it was run: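 Vehicle-treated cultures provide the reference for the growth inhibition reported for compound-exposed, repair-deficient yeast.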

[2] = NCI Yeast Anticancer Drug Screen. Data for the mec2-1 strain (AID 157); conditions: S. cerevisiae mec2-1 strain, at 50.0 µM, active compounds read high
How it was run: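 Yeast mec2-1 mutant treated with compound. Readout: growth inhibition vs vehicle controls.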

[3] = NCI Yeast Anticancer Drug Screen. Data for the sgs1 mgt1 strain (AID 161);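 further: 0% = growth of cultures given vehicle only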; conditions: S. cerevisiae sgs1 mgt1 strain, at 50.0 µM, active compounds read high
How it was run: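 Test agents were incubated with a DNA-repair-mutant yeast strain. Growth was then read and compared against vehicle-treated controls.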

[4] = NCI Yeast Anticancer Drug Screen. Data for the cln2 rad14 strain (AID 165);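 further: 0% = growth equal to vehicle treated cultures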; conditions: S. cerevisiae cln2 rad14 strain, at 50.0 µM, active compounds read high
How it was run: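 cln2 rad14 yeast strain; compound exposure; growth inhibition read vs vehicle controls.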

[5] = NCI Yeast Anticancer Drug Screen. Data for the bub3 strain (AID 167); conditions: S. cerevisiae bub3 mutant strain, at 50.0 µM, active compounds read high
How it was run: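 Mutant yeast screening strain plus compound; vehicle-treated cultures serve as the 0% inhibition reference.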

[6] = NCI Yeast Anticancer Drug Screen. Data for the mlh1 rad18 strain (AID 175); conditions: S. cerevisiae mlh1 rad18 strain growth inhibition; at 50.0 µM; active compounds read high
How it was run: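 Yeast w/ defined DNA-repair lesions; compound exposure; growth vs vehicle controls → % inhibition.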

Measured: growth inhibition

CCCCOC(=O)C(C)OC(=O)OC (configuration not stated)
inactive: [1] -21.1% | [2] -13% | [3] -2.25% | [4] -28.8% | [5] -15.7% | [6] 8%

CCCC1OC1(CC)C(=O)OCC(CC)(COC(=O)C1(CC)OC1CCC)COC(=O)C1(CC)OC1CCC (configuration not stated)
inactive: [1] -7.4% | [2] -19.5% | [3] 1.25% | [4] -2.05% | [5] 4.35% | [6] 4%

COc1ccc(N2C(=O)C3c4[nH]c5ccccc5c4C4CCC(C(C)(C)C)CC4C3C2=O)c(C)c1 (configuration not stated)
inactive: [1] 11.9% | [2] 1.95% | [3] 14.7% | [4] 17.1% | [5] -2.45% | [6] 17.1%

COc1cc(OC)cc(C(NC(C)=O)NC(C)=O)c1
inactive: [1] 5.45% | [2] 2.55% | [3] 7.7% | [4] -31.2% | [5] 1.5% | [6] 17.1%

CCCCCCc1cc2c(C)c(C)c(=O)oc2cc1OCCCOc1cc2oc(=O)c(C)c(C)c2cc1CCCCCC
inactive: [1] -17.9% | [2] -24.9% | [3] -12.5% | [4] 35.5% | [5] -11.8% | [6] -46.3%

CCCCCP(=O)(CCCCC)C1CCCC1
inactive: [1] -0.6% | [2] 11.2% | [3] -2.3% | [4] 1.75% | [5] 49.1% | [6] -0.65%

C1=NC(c2ccccc2)=CN(C2CCCCCCC2)C1(c1ccccc1)C1CCCCCCC1 (configuration not stated)
active: [2] 72.2%
inactive: [1] 40% | [3] 40.2% | [4] 45.6% | [5] 61.4% | [6] 50.4%

CCOc1c(OC)ccc(/C(C)=N\O)c1OCC
inactive: [1] -2.2% | [2] 0.65% | [3] 4.8% | [4] -1.7% | [5] 11.3% | [6] 10.1%

CC(=O)Nc1ccc(Cc2ccc(O)cc2)cc1
inactive: [1] 1.55% | [2] 6.65% | [3] -3.75% | [4] -31.1% | [5] -3.55% | [6] -1.45%

O=C(c1ccc(Cl)cc1)N(C(=S)N1CCN(c2ccccc2)CC1)C1CCCCC1
inactive: [1] 7.95% | [2] -11.3% | [3] -19.5% | [4] 22.7% | [5] -21% | [6] -4.05%

COc1ccc(/C=C/c2ccc3ccccc3n2)cc1
inactive: [1] 3.3% | [2] -20.6% | [3] 1.65% | [4] -46.1% | [5] 9.45% | [6] -16%

O=Cc1ccc(OCc2cccc([N+](=O)[O-])c2)cc1
inactive: [1] 6.6% | [2] 27.1% | [3] 26.4% | [4] -2.6% | [5] 31.4% | [6] 47%

Cn1nnnc1/C(=C/c1ccccc1)C(=O)O
inactive: [1] 12.9% | [2] -0.15% | [3] 0.1% | [4] -18.9% | [5] 12.1% | [6] 12.2%

CCCCCCCCCCCCCCCCCCCCC1CC(=O)OC1=O (configuration not stated)
inactive: [1] 41.6% | [2] 11.8% | [3] 36.4% | [4] 9.45% | [5] 2.7% | [6] 29.2%

CN(C)C(SCc1c(Cl)c(Cl)c(Cl)c(Cl)c1Cl)=[N+](C)C
inactive: [1] 19.4% | [2] 6.3% | [3] 15.4% | [4] 11.8% | [5] 7.15% | [6] 28.6%

O=C(/C=C/c1ccc(OCC(=O)N2CCN(c3ccccc3)CC2)cc1)c1ccc(Cl)cc1
inactive: [1] 13.6% | [2] 13.9% | [3] -5.8% | [4] 0.55% | [5] 2.7% | [6] -4.45%

COc1ccc(-c2cc(C)cc(O)c2)c(OC)c1OC
inactive: [1] 7.5% | [2] 6.2% | [3] 21.4% | [4] -8.2% | [5] -9.3% | [6] -11.3%

CCCCCCCCCCCc1noc2c1C(=O)C(O)CC2 (configuration not stated)
inactive: [1] 36.5% | [2] -3.05% | [3] -1.05% | [4] 40.4% | [5] -69% | [6] 5.25%

COc1ccc2c(c1)C1(C)CCCC(C)(C(N)=O)C1CC2 (configuration not stated)
inactive: [1] 0.1% | [2] -15.8% | [3] -8.05% | [4] 8.95% | [5] -12.2% | [6] -24.7%

Cc1ccc(NC(=O)N2CC2(C)C)cc1NC(=O)N1CC1(C)C
inactive: [1] 0.2% | [2] 0.55% | [3] 2.8% | [4] -1.6% | [5] 1.2% | [6] 4.9%

Cc1cn(C2CC(C)N(CCO)O2)c(=O)[nH]c1=O (configuration not stated)
inactive: [1] -8.1% | [2] -1.35% | [3] -16.8% | [4] -11.6% | [5] -14.9% | [6] -74.2%

COc1ccc(/C(C)=N/[O-])cc1CS[n+]1ccccc1
inactive: [1] 15.1% | [2] 27.7% | [3] 47.4% | [4] -4.4% | [5] 59.2% | [6] 48.6%

CCCCOC(=O)NC(Nc1ccc(S(=O)(=O)Nc2ccc(OC)nn2)cc1)(C(F)(F)F)C(F)(F)F
inactive: [1] -8.25% | [2] -1.5% | [3] -10.1% | [4] 5% | [5] -9.55% | [6] 2.95%

CC1(C)CC(O)(Cc2ccccc2)C(O)c2ccccc21 (configuration not stated)
active: [6] 74.2%
inactive: [1] 45.5% | [2] 32.1% | [3] 31.6% | [4] 54.5% | [5] 26.1%

COc1ccc(C2CC(=O)Oc3cc4c(cc32)OCO4)cc1 (configuration not stated)
inactive: [1] -10.2% | [2] -8.05% | [3] -11.2% | [4] -11.6% | [5] -2.2% | [6] -15.9%

CSc1nc(NC2OC(COC(C)=O)C(OC(C)=O)C(OC(C)=O)C2OC(C)=O)c(N=C(C)C(C)=O)c(=O)n1C (configuration not stated)
inactive: [1] 16.2% | [2] -7.75% | [3] -14.2% | [4] 9.7% | [5] 1.2% | [6] 6.95%

COc1ccc2[nH]c(=O)cc(C)c2c1
inactive: [1] -5.35% | [2] -4.1% | [3] -1.6% | [4] -37.7% | [5] 18.9% | [6] -85.3%

CCC(=N\NC(N)=S)/C(C)=N/O
inactive: [1] -2.35% | [2] 6.3% | [3] 19.4% | [4] 15.2% | [5] 14.3% | [6] 16.3%

CCN(CC)CCNC(=O)Cc1cc(O)c2c(c1O)C(=O)c1ccccc1C2=O
active: [1] 73% | [3] 76.8%
inactive: [2] 5% | [4] 40.9% | [5] 6.1% | [6] 51.5%

O=C(O)C(C(=O)O)C(c1ccccc1)c1ccccc1Br (configuration not stated)
inactive: [1] 5.15% | [2] 17.1% | [3] 28.1% | [4] -184% | [5] 23.9% | [6] 29.5%

Cc1ccc(C(=O)Nc2ccc3c(c2)Cc2ccccc2-3)cc1
inactive: [1] -19.3% | [2] -23.6% | [3] -7.45% | [4] -5% | [5] -20.6% | [6] -10.8%

COc1cccc(N2CCN(CC(O)COc3ccc(N)cc3)CC2)c1 (configuration not stated)
inactive: [1] 36.1% | [2] 25.1% | [3] 31.9% | [4] 30.6% | [5] 25.1% | [6] 44%

CC1COB(c2ccccc2)OCC(C)N1CNC(=O)C1=C(O)C2(O)C(O)=C3C(=O)C4C(O)=CC=CC4C(C)(O)C3CC2C(N(C)C)C1=O (configuration not stated)
inactive: [1] -8.75% | [2] 33.2% | [3] 34.6% | [4] -16.6% | [5] -6.85% | [6] 38.6%

Nc1nc2c(c(=O)[nH]1)C(c1ccc(Cl)cc1)C=C(c1ccccc1)N2 (configuration not stated)
inactive: [1] 5.6% | [2] 14.8% | [3] 3.8% | [4] -1.85% | [5] -4.75% | [6] -33.5%

Nc1cnc(Nc2cccc3ccccc23)o1
inactive: [1] -26.3% | [2] -35.3% | [3] -14.1% | [4] 0.35% | [5] 8.85% | [6] -15.7%

Cc1cccc(NC(=S)NCCc2ccccn2)c1
inactive: [1] -6.85% | [2] -7.35% | [3] 17.9% | [4] -10.8% | [5] 12.7% | [6] 5.5%

COc1cc(C2c3cc4c(cc3OC(NCCc3ccccc3)C2C)OCO4)cc(OC)c1OC (configuration not stated)
inactive: [1] -15.8% | [2] -41.4% | [3] -0.3% | [4] -25.4% | [5] 0.6% | [6] 11.4%
